In PubChem BioAssay:

biological target: Calmodulin-1 (Homo sapiens) (UniProt P0DP23); assay: small molecules binding Ca-loaded calmodulin-1 – biochemical, small-molecule microarray, Cy5-labelled CALM1, plus calcium, artefact control for SMM control-protein annotation, profiling panel (AID 1112); conditions: Cy5-CALM1 binding fluorescence, higher = more signal;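 further: score merges spot fluorescence with signal to noise from triplicate slides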

Going from `COc1cc2c(cc1O)C=[N+](Cc1cccc(OC(F)(F)F)c1)CC2` to `Cc1ccc(S[C@]2(C(=O)NCC(F)(F)F)CC(=O)N(C(C)C)[C@@H]2c2ccc(CO)cc2I)cc1`, the composite z-score rises from -0.149 to 0.363.

Going from `CCOC(=O)C=Cc1cc([N+](=O)[O-])ccc1O` to `C=C[C@H](COC(C)=O)N(C(=O)OC(C)(C)C)S(=O)(=O)c1ccc(Br)cc1`, the composite z-score falls from -0.5 to -0.907.

Going from `N#Cc1ccc(NN2C(C(O)c3c(F)cccc3Cl)C=CC3C(=O)N(c4ccccc4)C(=O)C32)cc1` (stereo unspecified) to `CN1C(=O)C2C=CC(C(O)c3cccs3)N(Nc3ccccc3)C2C1=O` (stereo unspecified), the composite z-score falls from 1.07 to -0.591.

First: O=C1O[C@H](c2ccccc2)[C@H](c2ccccc2)N2[C@H]1[C@@H](C(=O)NC[C@H](O)c1ccccc1)[C@]1(C(=O)Nc3ccccc31)[C@H]2c1ccc(OCCO)cc1
Second: O=C1O[C@H](c2ccccc2)[C@H](c2ccccc2)N2[C@H]1[C@@H](C(=O)Nc1nc3ccccc3s1)[C@]1(C(=O)Nc3ccc(C#CCCO)cc31)[C@H]2c1ccc(OCCO)cc1
The composite z-score of the first is higher: 0.245 for the first, 0.0502 for the second.

Going from `O=C1c2ccccc2[C@](Cc2ccccc2I)(C(=O)NC2CC2)[C@H](c2ccc(CO)cc2)N1C1CCCCC1` to `C[C@]1(C(=O)NC2CC2)c2ccccc2C(=O)N(Cc2cc(C(F)(F)F)cc(C(F)(F)F)c2)[C@H]1c1ccc(CO)cc1`, the composite z-score rises from 0.0028 to 0.114.

Going from `CC(C)C[C@@H]1NC(=O)[C@@H]2C[C@H](C(=O)NCCCCCN)[C@H](c3cccc(OCCO)c3)N2C1=O` to `NCCCCCNC(=O)[C@@H]1C[C@@H]2C(=O)N[C@@H](Cc3ccccc3)C(=O)N2[C@@H]1c1cccc(OCCO)c1`, the composite z-score rises from 0.615 to 0.791.

First: CCCCCN1CC=CC23O[C@@H]4/C=C\CCCOC(=O)C4[C@H]2C(=O)N(C(CO)C(C)C)[C@@H]3C1=O (stereo partly specified)
Second: CCCCCN1CC=CC23O[C@@H]4/C=C\CCCOC(=O)C4[C@H]2C(=O)N(CCCO)[C@@H]3C1=O (stereo partly specified)
The composite z-score of the first is lower: -0.272 for the first, 0.132 for the second.

First: O=C(NCc1ccc(F)cc1)[C@H]1C[C@H]2C(=O)N[C@@H](Cc3ccccc3)C(=O)N2[C@H]1c1ccc(O)cc1
Second: C[N+](C)(C)CCCCNC(=O)[C@H]1C[C@H]2C(=O)N[C@@H](Cc3ccccc3)C(=O)N2[C@H]1c1ccc(O)cc1
The composite z-score of the first is lower: 0.531 for the first, 0.565 for the second.

Going from `COCC(=C=CC[C@@H](O)c1ccccc1OCCO)C[C@@H](O)c1cc(Cl)cc(Cl)c1O` to `O=C(O)[C@@]1(CCS(=O)(=O)c2ccccc2)COC(c2ccc(OCCCO)cc2)=N1`, the composite z-score rises from -0.534 to 0.24.

Compared with `COCCOC(=O)N1C(=O)[C@@]2(c3cc(C#CC4=CCCCC4)ccc31)[C@H](C(N)=O)[C@H]1C(=O)O[C@H](c3ccccc3)[C@H](c3ccccc3)N1[C@@H]2c1ccc(OCCO)cc1`, `COCCOC(=O)N1C(=O)[C@@]2(c3cc(C#CC4=CCCCC4)ccc31)[C@H](C(=O)Nc1nc3ccccc3s1)[C@H]1C(=O)O[C@H](c3ccccc3)[C@H](c3ccccc3)N1[C@@H]2c1ccccc1OCCO` is higher in composite z-score: -0.919 for the first, 0.417 for the second.

Compared with `O=C1OCCC/C=C\[C@H]2OC34C=CCN(Cn5nnc6ccccc65)C(=O)[C@H]3N(CCO)C(=O)[C@@H]4C12` (stereo partly specified), `O=C1OCCC/C=C\[C@H]2OC34C=CCN(CCN5CCOCC5)C(=O)[C@H]3N(CCCO)C(=O)[C@@H]4C12` (stereo partly specified) is lower in composite z-score: 0.963 for the first, -0.147 for the second.

First: C=CCOC(=O)[C@H]1[C@@H]2C(=O)O[C@@H](c3ccccc3)[C@@H](c3ccccc3)N2[C@@H](c2ccc(OCCOC(=O)[C@@H]3C[C@@H]4C(=O)N5CCC[C@H]5C(=O)N4[C@@H]3c3cccc(OCCO)c3)cc2)[C@]12C(=O)Nc1ccccc12
Second: C=CCOC(=O)[C@H]1[C@@H]2C(=O)O[C@@H](c3ccccc3)[C@@H](c3ccccc3)N2[C@@H](c2ccc(OCCOC(=O)[C@@H]3C[C@@H]4C(=O)N[C@@H](CCCCN(C)C)C(=O)N4[C@@H]3c3ccc(O)cc3)cc2)[C@]12C(=O)Nc1ccc(I)cc12
The composite z-score of the first is higher: 0.0319 for the first, -0.547 for the second.

Compared with `CCCCCCC#C[Si](O[C@H](c1ccccc1)c1cn([C@H](CO)Cc2ccccc2)nn1)(C(C)C)C(C)C`, `O=C1C2C=CC(C(O)C(c3ccccc3)c3ccccc3)N(n3cnnc3)C2C(=O)N1Cc1ccccc1` (stereo unspecified) is lower in composite z-score: 0.105 for the first, -0.34 for the second.

Going from `COc1ccc([Si](C)(C)[C@H]2[C@H](CC(=O)N3CCC[C@H]3CO)O[C@@]3(C(=O)N(Cc4cccc(N5C(=O)c6cccc7cccc5c67)c4)c4ccccc43)[C@@H]2C)cc1` to `COc1ccc([Si](C)(C)[C@H]2[C@H](CC(=O)N3Cc4ccccc4C[C@H]3CO)O[C@@]3(C(=O)N(Cc4ccc(N5CCC5=O)cc4)c4ccccc43)[C@@H]2C)cc1`, the composite z-score falls from -0.0975 to -0.89.

Going from `CC(C)C[C@@H]1NC(=O)[C@H]2C[C@@H](C(=O)NCCCCCCN(C)C)[C@@H](c3ccc(O)cc3)N2C1=O` to `CC(C)C[C@H]1NC(=O)[C@@]23C(=O)N[C@@H](Cc4ccccc4)C2[C@H](C)[C@@]2(C)O[C@H]2C3/C=C/C/C=C\CNC(=O)[C@H](Cc2ccccc2)NC1=O` (stereo partly specified), the composite z-score rises from -1.19 to -0.578.

Going from `CN1C(=O)C2C=CC(C(O)C3CC=CCC3)N(NC(=O)OC(C)(C)C)C2C1=O` (stereo unspecified) to `CCOC(=O)[C@H]1CC=C2CC1C(=O)N1CCC[C@@H]1[C@@H]2O[Si](C)(C)C(C)(C)C` (stereo partly specified), the composite z-score falls from 0.785 to -1.61.

First: CN(C)C(=O)[C@]1(Cc2ccccc2N=[N+]=[N-])N=C(c2ccc(OCCCO)cc2)O[C@@H]1c1ccccc1
Second: CCCC[C@@H]1C[C@H]1[C@@H](NC(=O)c1ccco1)c1ccc(C(=O)OC)cc1
The composite z-score of the first is lower: 0.0377 for the first, 0.555 for the second.

First: CCc1oc(CC[C@@H](CO)NC(=O)NCCn2cc(C3(O)CCCCC3)nn2)c(C(=O)OC)c1C(=O)OC
Second: CCOC(=O)[C@H]1C/C=C/C[C@H](C(=O)OCC)C(=O)O[C@H]2[C@@H](OC)O[C@H](CO)[C@@H](OC(=O)Nc3cccc(F)c3)[C@@H]2OC1=O
The composite z-score of the first is lower: -0.657 for the first, -0.273 for the second.
